Where “and” joins values, the source holds several entries; their conditions need not be identical. Identical values can stand only once. Hit rate of the full screen: of about 310,000 compounds, about 11,000 (3.5%) were called active. About 4% were inconclusive and are not listed. The sample holds actives, similar compounds and a random draw of the others, so the mix is not that of the screen. Calls come from the whole dose curve; as a rule, active = well fitted inhibition curve with a large enough effect; inconclusive = small, poorly fitted or top-dose-only effect, or another doubt; inactive = no such curve, though single readings can be large or run the other way.
target: 4'-phosphopantetheinyl transferase ffp (Bacillus subtilis) (UniProt Q9F4F7); assay: qHTS Assay for Inhibitors of Bacillus subtilis Sfp phosphopantetheinyl transferase (PPTase); settings: Biochemical Sfp PPTase activity;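 note: the enzyme is Sfp with the accession as filed and its product quenches rhodamine fluorescence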;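 for Largest response in the series, negative = inhibition: 0% = enzyme reaction without inhibitor and -100% = no enzyme wells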
Method in brief: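 Reaction rates are the 30-min fluorescence difference (ex 525, em 598 nm) in wells containing 15 nM Sfp, 5 uM rhodamine-CoA and 12.5 uM BHQ-2-YbbR at pH 7.6 with 10 mM MgCl2.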
Potency is the fitted concentration of half-maximal effect.

Largest response in the series, negative = inhibition, inactive:
CC1C(=O)Nc2ccccc2N1C(=O)c1c(F)cccc1F (centres undefined) 14.4%, Cc1ccc(OCC(=O)Nc2ccccc2C(=O)NC2CC2)cc1C -9.75%, CC(=O)c1sc(N/N=C\c2ccc(C)cc2)nc1C -20.4%, Cc1ccc(C2CC2C(=O)NN)cc1 (centres undefined) 6.91%, Cc1ccc(NC(=O)CCC(=O)c2ccc(Br)cc2)cc1 11.8%, COc1ccc(CNC(=O)C2CCN(S(=O)(=O)c3ccc(SC)cc3)CC2)cc1 8.97%, COCCn1c(SCC(=O)N2CCCCCC2)nc2c(c1=O)SCC2 4.45%, CC(CCc1ccccc1)NC(=O)COC(=O)c1ccc(F)cc1 (centres undefined) -4.51%, COc1ccc(CNC(=O)CSc2n[nH]c(N)n2)cc1OC 2.91%, CCN(CC)CCC(c1ccc2c(c1)OCO2)c1c(OC)cc(OC)c2c(-c3ccccc3)cc(=O)oc12 (centres undefined) -27% and -23.4%, CC1CCN(CC(=O)Nc2nccs2)CC1 6.83%, Cc1nc2c(-c3ccc(F)cc3)c(C)nn2c(C)c1CCC(=O)NCc1ccco1 -2.36%, Nc1ncn(C2OC(CO)C(O)C2O)c(=O)n1 (centres undefined) 21.6%, NS(=O)(=O)c1ccc(CNC(=O)c2cccc(Oc3ccccc3)c2)cc1 5.75%, COc1ccc(CNC(=O)CN(c2ccc(OC)c(Cl)c2)S(=O)(=O)c2ccc(C)cc2)cc1 17.9%, FC(F)Oc1ccc(NC(=S)NCc2ccco2)cc1Cl -3.21%, Cc1c(CC(=O)NCC(=O)NCC(=O)O)c(=O)oc2cc3oc4c(c3cc12)CCCC4 -20.1%, CCCOC1CCCN(C(=O)c2cc(COc3cncc(Cl)c3)on2)C1 (centres undefined) -1.29%, COc1ccccc1C(=O)NNC(=O)CCN1C(=O)/C(=C\c2ccccc2)SC1=S -10.5%, COc1cc(C(=S)N2CCOCC2)cc(OC)c1OC(=O)c1ccc([N+](=O)[O-])cc1[N+](=O)[O-] 7.82%, CCN(CC)CCCNC(=O)c1c(O)c2cc(F)cc3c2n(c1=O)C(C)CC3 (centres undefined) 2.11%, COc1ccc2[nH]c3c(C)c4cc[n+](C)cc4c(C)c3c2c1 -11.7%, CN(C(=O)c1cccc([N+](=O)[O-])c1)c1ccccc1C(=O)NCc1ccccc1 15.3%, COc1ccc(-n2ncc3c2CC(C)(C)CC3NC(=O)CCc2c(C)nn(C)c2C)cc1 (centres undefined) 11.2%, Cc1nc2nc(C)c(NS(=O)(=O)c3ccc(C(C)(C)C)cc3)c(=O)n2[nH]1 14.4%, O=C(COc1ccc(Cl)cc1)NCCS(=O)(=O)N1CCN(c2ccc(F)cc2)CC1 -3.01%, COc1ccc(OC)c(CCNC(=O)CCn2ccc3cc(S(=O)(=O)N4CCCC4)ccc32)c1 4.91%, COc1ccc(C)cc1NC(=O)CNCc1cccs1 -7.78%, S=c1[nH]nc(-c2ccco2)n1/N=C/c1ccccc1 -17.1%, Cc1cccc(NC(=O)c2sc3nc4c(c(-c5ccco5)c3c2N)CCC4)c1 -15.6%, CC(C)c1ccc(-c2nn[nH]n2)cc1 21.7%, CC(=O)Nc1ccc(OCC(=O)NCc2ccc(C)cc2)cc1 11.1%, C=CCOC(=O)C1=C(C)NC(C)=C(C(=O)OCC=C)C1c1cccs1 24.6%, Cc1ccc2c(c1)N(S(=O)(=O)c1cc(-c3cc(C)no3)ccc1C)CCO2 -4.57%, C/C(=N/NC(=O)c1ccn(C)n1)c1ccncc1 5.8%, Nc1cc(N2CCCCCC2)c2nonc2c1[N+](=O)[O-] 12.7%, Cc1cccc(C)c1NC(=S)N1CCCCCC1 11.7%, O=c1oc2ccccc2c(NC2CCCCC2)c1NS(=O)(=O)c1ccc(Cl)cc1 4.82%, CCC(C)NC(=O)c1ccccc1NC(=O)c1ccccc1N(C)S(C)(=O)=O (centres undefined) 17.5%, CN1CCN(C(=O)c2cnn(-c3ccccc3)c2NC(=O)c2ccc([N+](=O)[O-])cc2)CC1 1.55%, Cc1ccc(/C=N/NC(=O)CSc2nc3ccccc3o2)cc1 -16.9%, CCOC(=O)[C@H]1[C@H]2COc3cc(OC)ccc3[C@@H]2N2C(=O)N(c3ccc(Br)cc3)C(=O)[C@@]12C 5.98%, O=C(N/N=C/c1cccc(Br)c1)c1ccc(N2CCCC2=O)cc1 2.98%, Cc1cc(NC(=O)c2ccco2)c(=O)n(Cc2c(F)cccc2Cl)c1 -1.88%, O=C(NCCCn1ccnc1)C1CCCN(S(=O)(=O)c2cc(Cl)ccc2Cl)C1 (centres undefined) 16.2%, Cc1cc(Nc2ccccc2)n(C(=O)c2ccc(N)cc2)n1 -8.73%, CCOC(=O)c1c(S(=O)(=O)Nc2cccc(Cl)c2)c(C)n(C)c1C 17.3%

Potency, active:
Cc1cccc(-c2cc(=O)c3cc(C)ccc3o2)c1 3.55 µM, Cc1ccc(NC(=O)c2c(NC(=O)CCC(=O)O)sc3c2CCCCC3)cc1 11.2 µM, S=c1[nH]nc(NCCc2ccccc2)s1 22.4 µM, CCn1c(CNc2ccc(OC)cc2)nnc1SCC(=O)c1ccc(OC)cc1 28.2 µM, CC(NC(=O)CSc1nc2c(cc1C#N)CN(C)CC2)c1ccccc1 (centres undefined) 56.2 µM, COc1ccc(N2C(=O)CC(Sc3n[nH]c(-c4ccc(C)cc4)n3)C2=O)cc1 (centres undefined) 25.1 µM, O=c1cc(CO)oc(C(Nc2cccc([N+](=O)[O-])c2)c2ccccn2)c1O (centres undefined) 20 µM, NC(=O)c1c(Nc2nc3c(F)cccc3s2)sc2c1CCCC2 44.7 µM, CC(C)(C)NC(=O)COc1ccc(CNc2ccc3[nH]c(=O)[nH]c3c2)cc1 56.2 µM, CCCn1c(SCC(=O)c2ccc3c(c2)OCCO3)nnc1C(C)C 79.4 µM, CCCCNC(=O)c1ccccc1NC(=O)c1ccccc1N(C)S(C)(=O)=O 50.1 µM, O=C(CSc1nnc(-c2ccco2)n1CC1CCCO1)c1ccccc1 (centres undefined) 50.1 µM
